CendR NRP1 mod = modulators of CendR peptide binding to NRP-1, primary screen, biochemical, fluorescence polarization, uHTS. FAM-RPARPAR peptide binding to NRP-1. inhibition, % at 25 µM. actives 0.85% (n = 360,000). AID 602438, 2012;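 active = inhibition or corrected inhibition above about 18%, plus a signal ratio from 0.5 to 1.5, limit read from the data, passing the limit was not always enough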
HGIII-sPLA2 inh = human group III sPLA2 inhibitors, primary screen, biochemical, QFRET, BODIPY PC-A2 liposome substrate. AID 743126, 2013. Group 3 secretory phospholipase A2 (Homo sapiens), Q9NZ20. inhibition, % at 12.2 µM. actives 0.56% (n = 370,000). QFRET BODIPY PC-A2 liposome hydrolysis, fluorescence;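 active = inhibition above mean plus 3 SD of compounds lying within the high and low control bounds, cut at about 19% in these data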
Target sequence (Q9NZ20 whole entry, looked up): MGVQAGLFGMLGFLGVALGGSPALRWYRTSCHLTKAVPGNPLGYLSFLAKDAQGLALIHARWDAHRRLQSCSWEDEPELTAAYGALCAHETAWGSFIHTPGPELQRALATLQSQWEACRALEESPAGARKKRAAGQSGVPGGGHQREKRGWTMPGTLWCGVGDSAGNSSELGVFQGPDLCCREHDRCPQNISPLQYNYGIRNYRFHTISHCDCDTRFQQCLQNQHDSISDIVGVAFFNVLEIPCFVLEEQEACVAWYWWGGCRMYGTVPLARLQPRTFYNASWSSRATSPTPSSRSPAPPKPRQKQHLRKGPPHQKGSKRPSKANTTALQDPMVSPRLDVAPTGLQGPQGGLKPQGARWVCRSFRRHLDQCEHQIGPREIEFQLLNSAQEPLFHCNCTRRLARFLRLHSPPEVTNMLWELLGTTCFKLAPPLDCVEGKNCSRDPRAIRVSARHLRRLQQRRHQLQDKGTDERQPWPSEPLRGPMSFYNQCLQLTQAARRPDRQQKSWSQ
ADAM10 inh = human ADAM10 inhibitors, primary screen, biochemical, QFRET, HTS | Disintegrin and metalloproteinase domain-containing protein 10 (Homo sapiens), O14672 | recombinant ADAM10, EDANS/DABCYL FRET peptide cleavage, 3 h | inhibition, % at 7 µM | actives 0.62% (n = 370,000);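 active = inhibition above a per-campaign cutoff equal to the mean of compounds falling between control-based bounds plus 3 SD, cut at about 20% in these data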
proKLK7 act = proKLK7 zymogen activators, primary screen, biochemical, fluorescence intensity | purified proKLK7, EDANS-DABCYL substrate fluorescence; 100% is mature enzyme control, 0% vehicle | Kallikrein-7 (Homo sapiens), P49862 | AID 652039, 2013 | activation, % at 7 µM | actives 0.9% (n = 370,000);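 active = activation above the mean of all tested compounds plus 3 SD, computed per campaign excluding outliers beyond control limits, cut at about 13% in these data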
ADAM17 inh = ADAM17 inhibitors, primary screen, biochemical, QFRET; inhibition, % at 6.95 µM; actives 0.83% (n = 370,000); Disintegrin and metalloproteinase domain-containing protein 17 (Homo sapiens), P78536; AID 720648, 2013; recombinant ADAM17, EDANS/DABCYL FRET peptide cleavage;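 active = inhibition above the mean of compounds lying between control limits plus 3 SD, set per campaign, cut at about 8.5% in these data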
ADAM10 ctr = ADAM10 inhibitors, counter-screen for ADAM17 exosite inhibitor project, biochemical, FRET, human ADAM10 | shares compounds with ADAM17 inh | recombinant ADAM10, EDANS/DABCYL FRET peptide cleavage, 3 h | inhibition, % at 6.95 µM | actives 47% (n = 2,900) | AID 743256, 2014;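 active = mean inhibition over the triplicate runs exceeds the activity threshold set in the earlier primary screen, cut at about 20% in these data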
ADAM17 confirm = ADAM17 inhibitors, hit retest, confirmation, biochemical, QFRET peptide cleavage; shares compounds with ADAM17 inh; recombinant ADAM17, EDANS/DABCYL QFRET peptide cleavage; inhibition, % at 6.95 µM; actives 65% (n = 2,900);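 active = mean inhibition across replicates above the hit cutoff set in the primary screen, cut at about 8.5% in these data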
Numbers stand for hits; - = inactive; . = no result given. Shown are actives, neighbours in structure and some others; about 3.4% of the full set was active somewhere.

SMILES | CendR NRP1 mod | HGIII-sPLA2 inh | ADAM10 inh | proKLK7 act | ADAM17 inh | ADAM10 ctr | ADAM17 confirm
CCOC(=O)c1cc2c(c(-c3cccc(C#Cc4ccc(OC)c(OC)c4)c3)n1)[C@@H](CCO)N(S(=O)C(C)(C)C)C2 (some centres undefined) | - | - | - | - | 8.8 | - | 10.3
CCN1Cc2nnn(CC3CCCCC3)c2-c2ccccc2S1(=O)=O | . | - | - | - | - | . | .
NC(=O)c1nsc(C(=O)N(c2ccccc2)C(C(=O)NC2CCCC2)c2ccncc2)c1N (centres undefined) | - | - | - | - | - | . | .
O=C(Nc1cccc(Oc2ccccc2)c1)C1Cc2c(-c3cccc(F)c3)ccnc2O1 (centres undefined) | - | - | - | - | 15 | - | 11
O=C1CCCCC1C(Nc1ccc(Cl)cc1)c1ccccc1 (centres undefined) | - | - | - | - | 11 | - | 13
CCOC(=O)c1ccc(-n2c(O)c(/C=N/NC(=O)C3COc4ccccc4O3)c3ccccc3c2=O)cc1 (centres undefined) | - | - | - | - | 10 | - | -
CC(C)CNS(=O)(=O)c1ccc(CCC(=O)Nc2cc(Cl)ccc2Oc2ccccc2)cc1 | - | - | - | - | 9.7 | 39 | 21
O=C(NC1CCCCN(Cc2cccc(F)c2)C1=O)c1ccc2ccccc2c1 (centres undefined) | . | - | - | - | - | . | .
CCOC(=O)c1c(CC(C)C)csc1NC(C)=O | - | - | - | - | - | . | .
COc1ccc(CN(CCN2CCOCC2)C(=O)c2cc(Cl)ccc2F)cc1OC | . | - | - | - | - | . | .
CCCn1c(C)cc(C(=O)COC(=O)c2cc(S(=O)(=O)NCC(C)C)c(Cl)cc2Cl)c1C | - | - | - | - | 10 | 20 | 9.7
C=C(C)c1cccc(C(C)(C)NC(=O)N2CCOCC2)c1 | - | - | - | - | - | . | .
COc1ccc2c(CCN3C(=O)c4ccccc4C3=O)c(-c3c(CCN4C(=O)c5ccccc5C4=O)c4ccccc4n3C(=O)OC(C)(C)C)[nH]c2c1 | . | - | - | . | - | . | .
COc1ccc(C(=O)NCC2CCN(C(=O)C(=O)c3cccs3)CC2)c(OC)c1 | . | - | - | - | - | . | .
COCCCNC(=O)C1Cc2cc(S(=O)(=O)N3CCCC3)ccc2N1C(C)=O (centres undefined) | - | - | - | - | - | . | .
Cc1cc(C)cc(C(=O)OCCCN(C)C2CN(Cc3cn(Cc4ccccc4F)nn3)S(=O)(=O)C2)c1 (centres undefined) | . | - | - | - | - | . | .
CCN(Cc1cn(CC2CCCCC2)nn1)S(=O)(=O)c1ccccc1Br | . | - | - | - | - | . | .
CC(NC(N)=O)C(=O)Nc1ccc(Cl)c(S(=O)(=O)Nc2ccc(Cl)cc2)c1 (centres undefined) | - | - | - | - | - | . | .
Cc1ccc(C)c(NC(=O)c2cc(-c3ccc(Cl)cc3)nc3ccccc23)c1 | . | - | - | - | - | . | .
COc1ccc(S(=O)(=O)Nc2ccc3c(c2)CC(=O)N([C@@H](C)CO)C[C@@H](C)[C@@H](CN(C)Cc2ccccc2)O3)cc1 | - | - | - | - | 11 | - | -
COc1cccc(NC(=O)Cc2csc(NC(=O)Nc3ccccc3OC)n2)c1 | - | - | - | - | 10 | 35 | 18
O=C(COc1ccccc1Cl)Nc1cnn(Cc2ccccc2)c1 | - | - | - | - | 9.4 | - | -
Cc1ccc(C)c(NC(=O)C2CCCN2S(=O)(=O)c2cccnc2)c1 (centres undefined) | . | - | - | - | - | . | .
CC(CCc1ccccc1)NC(=O)COC(=O)c1cc(NS(=O)(=O)c2ccc(Cl)c([N+](=O)[O-])c2)ccc1O (centres undefined) | - | - | - | - | 8.7 | 31 | 19
Cc1cc(C)cc(N(C(=O)CNS(=O)(=O)c2ccccc2)C(C(=O)NCc2ccccc2)c2ccc(C)o2)c1 (centres undefined) | - | - | - | - | - | . | .
SMILES | CendR NRP1 mod | HGIII-sPLA2 inh | ADAM10 inh | proKLK7 act | ADAM17 inh | ADAM10 ctr | ADAM17 confirm
O=C(OCC#CCSc1nnc(-c2ccc3ccccc3c2)o1)c1cccs1 | . | - | - | . | - | . | .
C[C@H](O)[C@@H]1CN2CCc3c([nH]c4cccc(-c5ccccc5)c34)[C@@H]2C[C@@H]1N(C)C(=O)c1ccco1 | . | - | - | - | - | . | .
CCOc1ccc(-n2c(SCC(=O)Nc3cc4oc5ccccc5c4cc3OC)nnc2-c2cccc(Cl)c2)cc1 | . | - | - | - | - | . | .
Cn1cc([N+](=O)[O-])c(C(=O)NNC(=O)c2ccc([N+](=O)[O-])cc2)n1 | - | - | - | - | 8.8 | - | -
COc1cccc(C(Nc2ccccn2)c2oc(CO)cc(=O)c2O)c1 (centres undefined) | - | - | - | - | 13.2 | 26.8 | 29.0
CC(C)=CCc1c(O)ccc(C(=O)Cc2ccccc2)c1O | - | - | - | - | 10 | 24 | 13
COc1ccccc1CCn1cnc(-c2cccc(Cl)c2)c1CC(C)C | . | - | - | - | - | . | .
CCn1c(-c2cccnc2)n[nH]c1=S | - | - | - | - | - | . | .
OCc1ccnc2c(O)cccc12 | - | - | - | - | 8.9 | - | -
COc1ccc(-c2c(Cc3ccccc3)nc(NC(=O)c3ccccc3)n2Cc2ccc(OC)cc2OC)cc1 | . | - | - | - | - | . | .
Fc1cccc(CCN2C(=S)NC[C@@H]2Cc2ccccc2)c1 | - | - | - | - | - | . | .
CC(C)(C)OC(=O)NCCCCCNC(=O)c1nc[nH]c1C(=O)NCC(=O)OCc1ccccc1 | - | - | - | - | - | . | .
O=C(O)CCCN1C(=O)C2C3CCC(C3)C2C1=O (centres undefined) | - | - | - | - | 9.1 | - | -
CC(C)(C)OC(=O)CNC(=O)c1[nH]cnc1C(=O)N[C@@H](Cc1ccccc1)C(=O)OC(C)(C)C | - | - | - | - | - | . | .
Nc1ncc2c(n1)-c1cc(Cl)ccc1SC2 | - | - | - | - | 10 | - | -
CS/C(=C\[N+](=O)[O-])Nc1ccc(F)cc1 | - | - | - | - | 13 | - | -
CCCCNC(=O)C1c2ccccc2OCC(=O)N1Cc1ccccc1 (centres undefined) | - | - | - | - | - | . | .
Cc1ccccc1NC(=O)c1[nH]cnc1C(=O)NN | - | - | - | - | 13 | - | -

Screens: PubChem, several laboratories
